Data from PubChem BioAssay (NCI).
This is part of a sample that, as a whole, favours compounds with a hit. Of some 83,000 tested, about 20% had one in any assay.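 Negative percent growth values reflect cell death: -40 means 40% of the cells present at the start died, and -100 means all died.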 Values without a mark were called inactive. Calls of active or inactive are those of the source.

Test system: BT-549 breast
Test: NCI-60 one-dose screen, 48 h (100 = growth as untreated, 0 = no growth, -100 = all killed)
Conditions: 10 µM unless noted
Method: Growth inhibition of the BT-549 human tumor cell line is measured as a screen for anti-cancer activity. Cells are grown in 96 well plates and exposed to the test compound for 48 hours. Compounds are tested at a single concentration, which is 10^-5 M for most compounds. The reported endpoint is percent growth (GI% or GIPRCNT), where numbers from 0 - 100% represent growth inhibition, and numbers from -100% - 0 represent cell death. For example, a value of 40 represents 60% growth inhibition. A value of 0 means no net growth occurred over the course of the experiment. A value of -40 indicates 40% of cells at the beginning of the experiment died by the end of the experiment. A value of -100 means all cells are dead at the end of the experiment.
NCI-60 Human Tumor Cell Lines Screen was performed using the standard one-dose NCI protocol, which is described in more detail at https://dtp.cancer.gov/discovery_development/nci-60/default.htm.
Compounds with GIPRCNT values below 10 were considered active. Activity score was based on GIPRCNT using the following formula: […]
Score is 0 for GIPRCNT values of 100 or above, 50 for GIPRCNT values of 0, and 100 for GIPRCNT values of -100.

SMILES | growth
COc1cc(/C=C/C(=O)c2ccc(O)c(CN3CCN(c4cc5c(cc4F)c(=O)c(C(=O)O)cn5C4CC4)CC3)c2)cc(OC)c1OC | 31.8%
Cc1ccc(NS(=O)(=O)c2ccc(-c3cnc(C4CC4)o3)cc2)cc1C | 35.5%
COc1cc2nc(N3CCCC3)nc(NCc3ccccc3)c2cc1OC | 70.5%
C#CCOc1ccc2ncnc(N3CCN(C(=O)CCl)CC3)c2c1 | 56.8% [8.25 µM]
c1ccc2[nH]c(-c3ccc(Nc4nc(N5CCCC5)nc5[nH]ncc45)cc3)nc2c1 | 59.7%
CCc1nnc(CNc2ccc(Cl)cc2)o1 | 96.4%
Clc1ccc2c(NCCNc3nc(N4CCCCC4)nc4ccccc34)ccnc2c1 | 53.7%
CC(C)(O)c1cn(CCCCN2C(=O)C(=O)c3ccccc32)nn1 | 110%
CCOC(=O)c1sc2nc(-c3cccc(O)c3)nc(N3CCOCC3)c2c1C | 52.8%
O=C1/C(=C/c2ccc3c(c2)OCO3)SC(=S)N1CCc1ccc(O)cc1 | 96.6%
COc1cc2nc(N3CCCC3)nc(NCC3CCCCC3)c2cc1OC | 42.6%
CCOc1cc2c(cc1OCC)C(c1cc(OC)c(O)cc1Cl)NCC2 (stereo not given) | 102%
COc1cc2nnc3c4cccnc4[nH]c3c2cc1OC | 72.9%
CCOc1cc2ncc(C#N)c(Nc3ccc(F)c(Cl)c3)c2cc1NC(=O)CC1CCSS1 (stereo not given) | -25.3% (active)
O=C(/C=C/C=C/c1ccc2c(c1)OCO2)N/N=C\c1ccc(O)cc1O | 27.3%
CSc1ccc(SC2c3ccc(C)cc3Oc3nc(N)c(C#N)c(N)c32)cc1 (stereo not given) | -87.2% (active)
N#C/C(=C\c1ccc(-c2ccc(Cl)c(Cl)c2)o1)c1nc(-c2ccco2)cs1 | 109%
FC(F)(F)c1ccc(-c2cn3nc(-c4c[nH]c5ccc(Br)cc45)sc3n2)cc1 | 105%
O=C(O)c1ccc(N=CC(=O)c2ccc(-c3ccccc3)cc2)cc1 | 103%
CC(C)(CCCN=C(N)Nc1ccc(Cl)cc1)c1ccc(F)cc1 | 82.6%

SMILES | growth
O=C(Oc1cccnc1)c1ccsc1Nc1ccnc(C(F)(F)F)c1 | 45%
Cn1cc(-c2nonc2-c2c[nH]c3ccccc23)c2cccnc21 | 58.6%
CCOC(=O)c1sc(Nc2ccc(Cl)cc2)nc1C | -4.09% (active)
O=C(CCCCC(=O)N/N=C\c1ccccc1O)N/N=C\c1ccccc1O | 38.4%
NC(=NCCCOc1ccc(Cl)cc1)Nc1ccc(C(F)(F)F)cc1 | 73.2%
CC1=C/C(=C(\c2ccc(N(C)C)cc2)c2ccc([N+](C)(C)C)cc2)C=CC1=[N+](C)C | 96.1%
O=C1c2ccccc2C(=O)c2c(N=Nc3[nH]c(=S)[nH]c3O)cccc21 | 34.3%
CC1(C)CC[C@]2(C(=O)Nc3ccccn3)CC[C@]3(C)C(=CC[C@@H]4[C@@]5(C)C/C(=C/c6cccnc6)C(=O)C(C)(C)[C@@H]5CC[C@]43C)[C@H]2C1 | 42.2%
C=CC(=O)Nc1cccc(-c2nc(SC)nc(Nc3cccc(OC)c3)c2C#N)c1 | 45.4%
CN1CCN(CCCOc2cccc3nc(Nc4ccc(Cl)c(F)c4)ccc23)CC1 | 80%
Cc1ccc2c(C(C[N+](=O)[O-])c3ccccc3F)c(-c3ccccc3)[nH]c2c1 (stereo not given) | 50%
CC(=O)O[C@H]1CC[C@]2(C)[C@H]3CC=C4[C@@H]5CC(C)(C)CC[C@]5(C(=O)NCCNCCNCCN)CC[C@@]4(C)[C@]3(C)CC[C@H]2C1(C)C | 87.2%
CSc1nc(-c2cccc(NC(=O)CCl)c2)c(C#N)c(=O)n1C | 53.4%
C=CC(=O)Nc1cccc(Nc2nc(SC)nc(-c3cccc([N+](=O)[O-])c3)c2C#N)c1 | 58.4%
O=C(COc1cccc(/C=C2\COc3ccccc3C2=O)c1)Nc1nccs1 | -79.6% (active)
COc1cc(-c2nc(C(=O)NCC(=O)NO)nn2-c2ccc(Cl)cc2)cc(OC)c1OC | 105%
CCN(CC)c1ccc2c(c1)Oc1nc(N)c(C#N)c(N)c1C2Sc1ccc(SC)cc1 (stereo not given) | -80.4% (active)
O=C1NC(=S)N[C@H]1CC(=O)n1cnc2ccccc21 | 102%
COc1cc2c(cc1-c1c(C)noc1C)ncc1nc(C3CCC(F)(F)CC3)n([C@H](C)COC(F)F)c12 | 61.9%
Cc1cc(C)nc(SC2=C(Nc3ccc(O)cc3)C(=O)N(Cc3ccccc3)C2=O)n1 | 63.9% [40 µM]
